Measured values: PubChem BioAssay (NCI)
Compounds without any hit were thinned out: in the full panel of roughly 79,000, 15% have a hit. Calls of active or inactive are those of the source. No stated cut-off is given here; in the data, active means growth inhibition above about 70%; inactive means the rest.

Legend:
[1] = NCI Yeast Anticancer Drug Screen. Data for the rad52 strain (AID 147);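 further: 0% = growth of vehicle-treated control cultures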; details: S. cerevisiae rad52 mutant growth inhibition, active compounds read high
Procedure, shortened: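 Yeast strain carrying a DNA damage repair alteration was exposed to test compounds. Growth inhibition was measured relative to vehicle-treated controls.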

[2] = NCI Yeast Anticancer Drug Screen. Data for the rad50EPP+ strain (AID 151);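 further: 0% = growth of vehicle-treated control cultures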; details: S. cerevisiae rad50 mutant strain, active compounds read high
Procedure, shortened: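 Yeast strain carrying rad50 alteration (rad50EPP+) exposed to compounds; growth inhibition measured relative to vehicle-treated controls.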

[3] = NCI Yeast Anticancer Drug Screen. Data for the mgt1 strain (AID 153); details: S. cerevisiae mgt1 mutant growth inhibition, active compounds read high
Procedure, shortened: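 Yeast mgt1 strain (DNA repair/cell-cycle alteration panel) exposed to compounds; growth inhibition measured relative to vehicle-treated controls.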

[4] = NCI Yeast Anticancer Drug Screen. Data for the rad50 strain (AID 155);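 further: 0% = growth of vehicle-only cultures of the same strain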; details: S. cerevisiae rad50 strain growth inhibition, active compounds read high
Procedure, shortened: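 Genetically altered yeast (DNA repair pathway); compound treatment; growth inhibition vs vehicle ctrl.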

[5] = NCI Yeast Anticancer Drug Screen. Data for the mec2-1 strain (AID 157); details: S. cerevisiae mec2-1 strain, active compounds read high
Procedure, shortened: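 mec2-1 yeast strain, carrying an alteration in DNA damage repair or cell cycle control, was exposed to compounds; growth inhibition was measured relative to vehicle-treated controls.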

[6] = NCI Yeast Anticancer Drug Screen. Data for the rad14 strain (AID 159);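 further: 0% = growth of vehicle-treated control cultures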; details: S. cerevisiae rad14 strain growth inhibition, active compounds read high
Procedure, shortened: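 Test compounds were applied to a repair-deficient yeast strain. Its growth was then compared with that of cultures given vehicle alone, and inhibition was expressed relative to those controls.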

[7] = NCI Yeast Anticancer Drug Screen. Data for the sgs1 mgt1 strain (AID 161);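 further: 0% = growth of cultures given vehicle only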; details: S. cerevisiae sgs1 mgt1 strain, active compounds read high
Procedure, shortened: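 Compounds are added to genetically altered yeast, and growth is compared with cultures given vehicle alone to give percent inhibition.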

[8] = NCI Yeast Anticancer Drug Screen. Data for the CLN2oe strain (AID 163);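 further: 0% = growth of vehicle-only control cultures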; details: S. cerevisiae CLN2oe strain, active compounds read high
Procedure, shortened: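 Yeast cells carrying a defined cell-cycle control alteration were exposed to test compounds. Growth inhibition was scored against vehicle-treated control cultures.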

[9] = NCI Yeast Anticancer Drug Screen. Data for the cln2 rad14 strain (AID 165);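 further: 0% = growth equal to vehicle treated cultures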; details: S. cerevisiae cln2 rad14 strain, active compounds read high
Procedure, shortened: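 Yeast carrying cln2 and rad14 alterations (cell cycle control and DNA damage repair) were exposed to compounds. Growth inhibition was measured against vehicle-treated controls.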

[10] = NCI Yeast Anticancer Drug Screen. Data for the bub3 strain (AID 167); details: S. cerevisiae bub3 mutant strain, active compounds read high
Procedure, shortened: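 Yeast carrying a defined mutation is treated with each compound, and growth is compared with that of vehicle-exposed cells to give inhibition.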

[11] = NCI Yeast Anticancer Drug Screen. Data for the wt2 strain (AID 169);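 further: 0% = growth of vehicle-treated yeast cultures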; details: S. cerevisiae wt2 strain growth inhibition, active compounds read high
Procedure, shortened: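 Yeast cells were exposed to test compounds, and growth inhibition was measured relative to vehicle-treated controls.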

[12] = NCI Yeast Anticancer Drug Screen. Data for the mlh1 strain (AID 171);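 further: 0% = growth of vehicle-treated control cultures of the same strain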; details: S. cerevisiae mlh1 strain growth inhibition, active compounds read high
Procedure, shortened: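 Yeast carrying a defined genetic alteration in DNA damage repair or cell cycle control were exposed to test compounds. Growth inhibition was measured relative to vehicle-treated controls.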

[13] = NCI Yeast Anticancer Drug Screen. Data for the sgs1 strain (AID 173);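 further: 0% = growth of vehicle-only control cultures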; details: S. cerevisiae sgs1 mutant, active compounds read high
Procedure, shortened: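 Yeast mutant strains carrying defined defects in DNA damage repair or cell cycle control were exposed to test compounds. Growth inhibition was scored against vehicle-treated controls.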

[14] = NCI Yeast Anticancer Drug Screen. Data for the mlh1 rad18 strain (AID 175); details: S. cerevisiae mlh1 rad18 strain growth inhibition, active compounds read high
Procedure, shortened: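 Growth inhibition of the yeast strain was measured after compound exposure and expressed relative to vehicle-treated controls. The strain carries defined defects in DNA damage repair.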

[15] = NCI Yeast Anticancer Drug Screen. Data for the rad18 strain (AID 177); details: S. cerevisiae rad18 mutant growth inhibition, active compounds read high
Procedure, shortened: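 Yeast carrying a defined DNA damage repair alteration were exposed to compounds. Growth inhibition was expressed relative to vehicle-treated controls.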

[16] = NCI Yeast Anticancer Drug Screen. Data for the wt1 strain (AID 149);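 further: 0% = growth of vehicle-treated wt1 cultures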; details: S. cerevisiae wt1 strain (SPY 50644) growth inhibition, active compounds read high
Procedure, shortened: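 wt1 yeast, compound-treated; % growth inhibition vs vehicle control.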

[17] = at 5.0 µM (retest, dose inferred, filed as 0.5)
[18] = at 50.0 µM (retest, dose inferred, filed as 5.0)

Measured: growth inhibition

[N-]=[N+]=C1C(Cl)=C(Cl)C(Cl)=C1Cl
inactive: [1]; at 1.2 µM -1% | [1]; at 3.7 µM 17% | [1]; at 11.0 µM 63% | [2]; at 1.2 µM 1% | [2]; at 3.7 µM 6% | [2]; at 11.0 µM 32% | [3]; at 1.2 µM -1% | [3]; at 3.7 µM -1% | [3]; at 11.0 µM 46% | [4]; at 1.2 µM 6% | [4]; at 3.7 µM 8% | [4]; [17] 62% | [4]; at 11.0 µM 65% | [5]; at 1.2 µM 1% | [5]; at 3.7 µM 2% | [5]; [17] 15% | [5]; at 11.0 µM 59% | [6]; at 1.2 µM 1% | [6]; at 3.7 µM 5% | [6]; at 11.0 µM 44% | [7]; [17] 20% | [8]; at 1.2 µM -2% | [8]; at 3.7 µM 2% | [8]; at 11.0 µM 50% | [9]; [17] -6% | [10]; at 1.2 µM -8% | [10]; at 3.7 µM 1% | [10]; [17] 11% | [10]; at 11.0 µM 62% | [11]; at 1.2 µM 0% | [11]; at 3.7 µM 0% | [11]; at 11.0 µM 48% | [12]; at 1.2 µM 6% | [12]; at 3.7 µM -1% | [12]; at 11.0 µM 48% | [13]; at 1.2 µM -1% | [13]; at 3.7 µM 19% | [13]; at 11.0 µM 64% | [14]; [17] 33% | [15]; at 1.2 µM 3% | [15]; at 3.7 µM 13% | [15]; at 11.0 µM 62%
active: [1]; at 33.0 µM 99% | [1]; at 100.0 µM 99% | [2]; at 33.0 µM 83% | [2]; at 100.0 µM 98% | [3]; at 33.0 µM 95% | [3]; at 100.0 µM 99% | [4]; at 33.0 µM 99% | [4]; [18] 96% | [4]; at 50.0 µM 99% | [4]; at 100.0 µM 99% | [5]; at 33.0 µM 99% | [5]; [18] 98% | [5]; at 50.0 µM 99.5% | [5]; at 100.0 µM 99% | [6]; at 33.0 µM 99% | [6]; at 100.0 µM 99% | [7]; [18] 95% | [7]; at 50.0 µM 99.2% | [8]; at 33.0 µM 99% | [8]; at 100.0 µM 99% | [9]; [18] 97% | [9]; at 50.0 µM 98.8% | [10]; at 33.0 µM 98% | [10]; [18] 97% | [10]; at 50.0 µM 99% | [10]; at 100.0 µM 99% | [11]; at 33.0 µM 99% | [11]; at 100.0 µM 99% | [12]; at 33.0 µM 99% | [12]; at 100.0 µM 99% | [13]; at 33.0 µM 99% | [13]; at 100.0 µM 99% | [14]; [18] 97% | [14]; at 50.0 µM 99.1% | [15]; at 33.0 µM 98% | [15]; at 100.0 µM 99%

CC1CN=C(Nc2ccccc2)S1 (stereo unspecified)
active: [4]; [17] 100% | [4]; [18] 100% | [4]; at 50.0 µM 78.5% | [5]; [17] 100% | [5]; [18] 100% | [5]; at 50.0 µM 88.8% | [7]; at 50.0 µM 89.2% | [9]; at 50.0 µM 90.3% | [10]; at 50.0 µM 87.4% | [14]; [17] 100% | [14]; [18] 100% | [14]; at 50.0 µM 81.6%
inactive: [16]; at 1.2 µM -15% | [16]; at 3.7 µM -5% | [16]; at 11.0 µM -21% | [16]; at 33.0 µM -25% | [16]; at 100.0 µM -32% | [2]; at 1.2 µM -52% | [2]; at 3.7 µM -46% | [2]; at 11.0 µM -49% | [2]; at 33.0 µM -72% | [2]; at 100.0 µM -54% | [3]; at 1.2 µM -57% | [3]; at 3.7 µM -76% | [3]; at 11.0 µM -54% | [3]; at 33.0 µM -51% | [3]; at 100.0 µM -60% | [4]; at 1.2 µM -5% | [4]; at 3.7 µM 12% | [4]; at 11.0 µM -7% | [4]; at 33.0 µM 3% | [4]; at 100.0 µM -17% | [5]; at 1.2 µM -49% | [5]; at 3.7 µM -67% | [5]; at 11.0 µM -80% | [5]; at 33.0 µM -40% | [5]; at 100.0 µM -60% | [6]; at 1.2 µM -49% | [6]; at 3.7 µM -54% | [6]; at 11.0 µM -58% | [6]; at 33.0 µM -51% | [6]; at 100.0 µM -41% | [7]; [17] 2% | [7]; [18] 6% | [8]; at 1.2 µM -14% | [8]; at 3.7 µM -15% | [8]; at 11.0 µM -7% | [8]; at 33.0 µM -2% | [8]; at 100.0 µM 10% | [9]; [17] 16% | [9]; [18] 37% | [10]; at 1.2 µM -26% | [10]; at 3.7 µM -20% | [10]; [17] 26% | [10]; at 11.0 µM -41% | [10]; at 33.0 µM -25% | [10]; [18] 9% | [10]; at 100.0 µM -46% | [11]; at 1.2 µM -31% | [11]; at 3.7 µM -15% | [11]; at 11.0 µM -21% | [11]; at 33.0 µM -24% | [11]; at 100.0 µM -13% | [12]; at 1.2 µM -8% | [12]; at 3.7 µM -7% | [12]; at 11.0 µM -14% | [12]; at 33.0 µM -32% | [12]; at 100.0 µM -24% | [13]; at 1.2 µM -29% | [13]; at 3.7 µM -36% | [13]; at 11.0 µM -40% | [13]; at 33.0 µM -23% | [13]; at 100.0 µM -40% | [15]; at 1.2 µM -50% | [15]; at 3.7 µM -54% | [15]; at 11.0 µM -51% | [15]; at 33.0 µM -58% | [15]; at 100.0 µM -42%
